Data published in PubChem BioAssay AID2315 (National Center for Advancing Translational Sciences (NCATS), 2010).
About 27,000 (9.3%) of roughly 290,000 compounds were called active. For the sample, actives were picked, then their nearest neighbours and some compounds at random. A number with no mark means an inactive call. Cut-off read from the data, not from the text of the source: active = inhibition mostly above about 28% (no sharp cut-off); inactive = mostly below about 43%. Where a SMILES comes first, the peptide text is derived from it.

Assay: A qHTS for Small Molecule Inhibitors of Shiga Toxin; note: 0% is about no effect
Details: Vero cells, Shiga toxin protein synthesis inhibition reporter; at 38.7 µM, active compounds read high

Structure (SMILES)	inhibition
Cc1ccc(OS(=O)(=O)c2ccc(-c3csc(C)n3)s2)c(C)c1	-11.1%
CCn1cc(C(=O)NCCC(=O)NCCO)c(=O)c2cc3c(cc21)OCO3	-8.77%
COc1ccc2c(c1OC)C(=O)OC2Nc1nc(-c2ccccc2)cs1 (centres undefined)	36.9% (active)
COc1ccccc1N(CC(=O)NC1CCCC1)C(=O)C1(C)CC(=O)N=C2C=CC(C)=CN21 (centres undefined)	-13.3%
O=C(CN(C(=O)c1csnn1)c1ccc(Br)cc1)NC1CCCC1	-6.01%
COc1ccc(CNC(=O)CCN2C(=O)c3ccccc3C2=O)cc1	4.69%
Cc1ccc(CS(=O)(=O)c2ncc(Cl)c(C(=O)Nc3nnc(C)s3)n2)cc1	116% (active)
COc1ccc(C(=O)NC2CC(C)(C)Cc3c2cnn3-c2ccccc2C)o1 (centres undefined)	-10.5%
O=C(N/C(=C/c1ccc(Cl)cc1)C(=O)N1CCCCC1)c1ccco1	5.11%
Cc1cc(Cl)c2oc(C(=O)N(C)C(C)c3ccccn3)c(C)c2c1 (centres undefined)	50.1% (active)
COC(=O)c1ccc(Sc2ccc(F)cc2)c(N)c1	64.7% (active)
Cc1ccc2nc(SCC(=O)NC3CCCC3)[nH]c2c1	-2.14%
Cc1ccsc1/C=N/Nc1ccc(Cl)nn1	17.1%
O=C(CSc1ccc(-c2cccs2)nn1)Nc1ccccc1F	32.3%
COCCOC(=O)c1[nH]c2c(c1C)C(=O)CC(c1ccc(OC)cc1)C2 (centres undefined)	13.2%
C[C@H](NC(=O)c1nc[nH]c1C(=O)NCC(=O)OC(C)(C)C)C(=O)OCc1ccccc1	-5.08%
O=C(Nc1cccc(O)c1)c1ccc(C(=O)c2ccccc2)o1	88% (active)
CCc1ccc(Oc2coc3cc(O)ccc3c2=O)cc1	57.1% (active)
Cc1ccc2c(c1)N(C(=O)CCC(=O)NCc1cccnc1)CCO2	3.18%
COc1ccc(/C=C/c2c(-c3cccc(C)c3)oc3ccc(-c4ccc5c(c4)OCO5)cc23)cc1	-4.7%

Structure (SMILES)	inhibition
CCC(=O)Nc1cccc(NC(=O)CSc2nnnn2C2CCCC2)c1	-2.63%
COc1ccc(/C(N)=N/OC(=O)Oc2ccccc2)cc1	-9.52%
CN(C(=O)CCN1C(=O)/C(=C/c2ccccc2F)SC1=S)C1CCS(=O)(=O)C1 (centres undefined)	-3.82%
CCOC(=O)N1CCC(N2Cc3cccc(C(=O)Nc4c(C)cccc4CC)c3C2=O)CC1	3.74%
COc1cccc(OCc2nnc3n2N=C(c2ccccc2)C(CC(=O)O)S3)c1 (centres undefined)	-9.17%
Cc1nc2sccn2c(=O)c1S(=O)(=O)NCCc1ccccc1	-9.77%
CC(C)(C)SCCSC1=CC(=O)CC(c2ccccc2)C1 (centres undefined)	75.7% (active)
Cc1cccc(OCC(O)CN2CCN(S(=O)(=O)c3ccc(C)cc3C)CC2)c1 (centres undefined)	-2.77%
C=CCSc1nnc(N2C(=O)C(O)=C(C(=O)c3ccco3)C2c2ccc(F)cc2)s1 (centres undefined)	19.6%
O=C1c2cccc3cccc(c23)C(=O)N1c1cccc(O)c1	-6.01%
COc1ccccc1C(=O)Nc1ccnn1C1CCN(C(=O)C(C)(C)C)CC1	20.1%
COc1ccc2ccccc2c1/C=N/NC(=O)c1cc(C)[nH]n1	7.72%
O=C(c1cccc(Br)c1)N1CCN(C2=NS(=O)(=O)c3ccccc32)CC1	-5.51%
Cc1[nH]c2ccccc2c1C(=O)COC(=O)c1c(-c2ccccc2)noc1C	-2.62%
Cc1ccc(Cn2ncc3c4sc(C)cc4n(C)c3c2=O)c(C)c1	-2.93%
COc1ccc(NC(=O)c2sc3nc(C)nc(N4CCN(c5ccccn5)CC4)c3c2C)c(OC)c1	-5.19%
CCN(CC)c1ccc2cc(C(N)=O)/c(=N\NC(=O)c3ccncc3)oc2c1	24.7%
COc1ccc(S(=O)(=O)N2CCN(c3ccc(F)cc3)CC2)cc1-c1noc(C)n1	-2.91%
COc1cccc(COc2ccc(N(C)S(=O)(=O)c3ccccc3)cc2)c1	26%
CN(C)c1ccc(-n2cccc2/C=C2/SC(=Nc3ccc(F)cc3)NC2=O)cc1	-12.2%

Structure (SMILES)	inhibition
COc1ccc(-c2csc(Cc3nc(O)cs3)n2)cc1	94.8% (active)
COc1ccc(-c2noc(CCCC(=O)NC3CCCC3)n2)cc1OC	-6.44%
COc1ccc(CNc2ccc3c(c2)CCC3)cc1OC	37.9%
CC(=O)Oc1ccc2c(c1)C(=O)c1ccccc1C2=O	49.5%
Cc1cccc(NC(=O)C2CCN(C(=O)NC3CCCCC3)CC2)c1	-14.2%
Cc1ccc(S(=O)Cc2ccc(C(=O)N3CCN(C4CCCCC4)CC3)o2)cc1 (centres undefined)	-3.36%
N=c1oc2ccccc2cc1C(=O)N/N=C/c1ccccc1	76.3% (active)
Cc1cc(C(=O)NCCc2ccc(Cl)cc2)n(-c2ccccc2)n1	-4.98%
CCOc1ccc(S(=O)(=O)NCc2ccc3c(c2)OCO3)cc1C	-11.3%
CCOc1ccc(N(CC(=O)Nc2cccc(OC)c2)S(C)(=O)=O)cc1	28.6%
Cc1nn(CC(=O)NC2CCCCC2)c(=O)c2cccn12	1.03%
Cc1ccc(NS(=O)(=O)c2cn(C)c(=O)n(C)c2=O)c(C)c1	3.31%
CCOC(=O)C1(Cc2ccc(Cl)cc2)CCN(C(=O)C2=NNC(=O)CC2)CC1	-6.2%
C[C@H](NC(=O)c1nc[nH]c1C(=O)NCC(=O)OC(C)(C)C)c1ccccc1	-2.69%
CC[C@H](C)[C@H](NC(=O)[C@H](Cc1cnc[nH]1)NC(=O)[C@@H](N)CCC(=O)O)C(=O)N1CCC[C@H]1C(=O)N[C@@H](C)C(=O)O (H-EHIPA-OH)	-0.529%
C=CCn1c(SCc2c(C(=O)OC)sc(N)c2C(=O)OC)nnc1-c1ccc(Cl)cc1	-13.4%
Cc1cc(C)cc(NC(=O)CSc2ccccc2)c1	29.4%
O=C(CSc1nnc2ccccn12)c1ccccc1	74.7% (active)
CCOc1ccccc1NS(=O)(=O)c1c[nH]c(C(=O)OC)c1	-3.38%
